The values below come from ChEMBL document CHEMBL3988442, “University of Dundee, Small-Polar-MMV Screening Library” (2021).

Among all 48,000 compounds or so, about 13,000 (27%) showed an effect of 50% or more. The list shows a part of the results.

The test system of this assay is Wolbachia pipientis. The assay is described as follows: Anti-Wolbachia Cell-Based Screen. The format is functional. On the set-up: scale not given: in the data most compounds retested in dose-response had high values. Particulars: 5 µM.
On to `CC(NC(=O)N(C)Cc1ccc(Cl)s1)c1ccccn1` (configuration not stated), for which the “Percent Effect” value is 6.324%.
With `COc1ccc(CCC(C)Nc2cccc(SC)c2)cc1` (configuration not stated), the “Percent Effect” value was determined as 100.8%.
For `COCCN1CCN(CC(=O)N(C)Cc2ccc(C)o2)CC1C` (configuration not stated), the “Percent Effect” value was 6.475%.
Consider `Cc1ccc(N2CCCC(NC(=O)C(C)(C)C#N)C2=O)cc1` (configuration not stated), for which the “Percent Effect” value is on record as -7.395%.
To `O=C(NCCn1ccnc1)N1CCN(Cc2cccnc2)CC1` belongs 109.3%.
The figure for `Cc1ccc(CN2CCC[C@]3(C(=O)O)CN(C)C[C@@H]3C2)s1.O=C(O)C(F)(F)F.O=C(O)C(F)(F)F` is 119.8%; for `CCOCCNCC1CCN(CCO)CC1` it is -14.57%.
For the molecule `CCN(CC(F)(F)F)C(=O)C1CCCN(Cc2nc(C)c(C)o2)C1` (configuration not stated), the “Percent Effect” value came out at -1.409%.
To `CN(C)CC1(O)CCN(C(=O)c2ccc(-n3cnnc3)cc2Cl)C1` (configuration not stated) belongs -7.306%.
With `C=C(C)COc1cccc(CN(C)C(C)c2ccncn2)c1` (configuration not stated), the “Percent Effect” value came to 2.778%.
With `Cc1nc(N2CCOCC2)nc2c1CCN(Cc1nccn1C)CC2.O=C(O)C(F)(F)F`, the “Percent Effect” value was 110.5%.
Consider `Cc1nn(C)c(Cl)c1C1CCCN1C(=O)c1cccc(C#N)c1` (configuration not stated), for which the “Percent Effect” value was found to be 117.2%.
To `CC(C)c1cc(C(=O)O)nc2[nH]c(=O)[nH]c(=O)c12` belongs 113.5%; to `Cc1noc(C)c1CN1CCn2cc(CNc3ccccn3)nc2C1.O=C(O)C(F)(F)F.O=C(O)C(F)(F)F`, 109%.
In the case of `Cc1cc(C2CCCN(C(=O)CN3CCN(C)CC3)C2)n[nH]1` (configuration not stated), the “Percent Effect” value stood at 0.3099%.
In the case of `COc1ncccc1CNC(=O)c1cc(F)cc(Br)c1`, the “Percent Effect” value was determined as 12.35%.
For the molecule `O=C(CCc1nc2cccnc2[nH]1)NCc1ccc2c(c1)OCO2`, the “Percent Effect” value is listed as 27.54%.
To `O=C(Nc1ccccc1C(=O)N1CCCC1)NC1CCOCC1` belongs -1.242%; to `COc1ccc(-c2nc(CNC(C)Cn3cccn3)cs2)cc1` (configuration not stated), 6.683%.
Turning to `CC(C)Cn1cncc1CNC1CCSC1` (configuration not stated), the “Percent Effect” value is 0.928%.
`CCNC(=O)NC(c1ccc(C)cc1)c1cccc(S(C)(=O)=O)c1` (configuration not stated): the “Percent Effect” value worked out at 96.65%.
Regarding `Br.Cc1ccc(OCCSC2=NCCN2)cc1`, the “Percent Effect” value is given as 1.775%.
For `COc1cccc(C)c1C(=O)N1CCc2ncnc(NCCO)c2CC1`, the “Percent Effect” value is given as -30.82%.
The figure for `CNC(=O)c1ccc(S(=O)(=O)NCCc2ccccn2)cc1` is -1.31%; for `CN(C)CCN1C(=O)CC[C@@H]2[C@H]1CCN2C(=O)c1ccc(C#N)cc1.O=C(O)C(F)(F)F` it is -26.6%; for `COC(=O)[C@H]1CN(C(C)=O)CCN1C(C)=O` it is -4.652%.
The figure for `CCNC(=O)[C@@H]1CCCN1C(=O)c1cccc(CCC(C)(C)O)c1` is 104.5%; for `CN(c1cccnc1N1CCCC1)S(=O)(=O)c1cnn(C)c1` it is 8.889%; for `CCO[C@H]1CN(C(=O)c2ccc3c(c2)OCO3)[C@@H]2COC[C@H]12` it is 0.5362%.
As for `CCOC(=O)c1ccc(N2CCN(Cc3c(C)nn(C)c3Cl)CC2)nc1`, the “Percent Effect” value is given as -11.85%.
`CN1CCCC(c2cccc(CCC(=O)NCc3ccccn3)n2)C1` (configuration not stated): the “Percent Effect” value is on record as 93.1%.
`CCc1noc(-c2ccc(SCC(=O)O)nc2)n1`: the “Percent Effect” value is 5.745%.
Turning to `Cn1cnc2c1C(COCC1CCOCC1)CN(c1ncccn1)C2.O=C(O)C(F)(F)F.O=C(O)C(F)(F)F` (configuration not stated), the “Percent Effect” value turned out to be -12.76%.
On to `Cc1ccc(CN(C)C(=O)Cn2nc(-c3ccc(F)cc3)oc2=O)cc1`, for which the “Percent Effect” value is listed as -26.69%.
On to `CN1CCCN(C(=O)c2nnn(-c3ccc(C(F)(F)F)cc3)n2)CC1`, for which the “Percent Effect” value was 20.55%.
For the molecule `CSc1ccc(-c2nc(CN3CCC(NC(C)=O)CC3)c(C)o2)cc1`, the “Percent Effect” value is reported as 26.44%.
On to `Cn1cnc2c1C(COCC1CCOCC1)CN(C(=O)C1CC=CC1)C2.O=C(O)C(F)(F)F` (configuration not stated), for which the “Percent Effect” value was -7.237%.
As to `CS(=O)(=O)N1CC2(CCN(CC3CCCCC3)CC2)Cc2ccccc21`, the “Percent Effect” value was 144%.
For `CC(NC(=O)C1CCN(S(N)(=O)=O)CC1)c1cccc(OC(F)F)c1` (configuration not stated), the “Percent Effect” value stood at 6.374%.
Take `Cc1ccc(=O)n(CC(=O)N(C)Cc2csc(-c3cccs3)n2)n1`: the “Percent Effect” value is -12.57%.
Take `Cc1cc(N2CCC(O)CC2)nc(C)n1`: the “Percent Effect” value was 10.82%.
Turning to `COc1cccc(CN2CCCC2Cn2nc(C)nc2C)c1` (configuration not stated), the “Percent Effect” value is reported as 137%.
To `O=C(Cc1ccsc1)N1CCCC(c2cc(C(F)F)n3ncnc3n2)C1` (configuration not stated) belongs 112.3%; to `CCS(=O)(=O)c1ccc(N2CCC(NC(C)=O)CC2)cc1`, -5.151%.
In the case of `CCCS(=O)(=O)CC(=O)NC(C)c1cccc(-n2cccn2)c1` (configuration not stated), the “Percent Effect” value is -8.263%.
As to `CN1CCN(Cc2ccccc2CNC(=O)c2ccc(Br)cc2)CC1`, the “Percent Effect” value is 1.874%.
On to `COc1cc(CN2CCC(NC(=O)c3cccn3C)C2)cc(OC)c1` (configuration not stated), for which the “Percent Effect” value was -4.957%.
The figure for `CN1C(=O)CC(C(=O)O)C12CCN(Cc1cc(F)ccc1Cl)CC2` (configuration not stated) is -13.17%.
`Cc1noc(C)c1CNS(=O)(=O)N(C)Cc1ccc(Cl)cc1`: the “Percent Effect” value was -11.55%.
Consider `CC(C)c1nn(CC(=O)N2CCCCC2)c(=O)c2c1cnn2C(C)(C)C`, for which the “Percent Effect” value is -4.82%.
As to `Cc1nnc(C(C)N2CCCN(Cc3ccc(C#N)cc3)CC2)o1` (configuration not stated), the “Percent Effect” value came to 105.5%.
Consider `CS(=O)(=O)c1ccc(OCCNCc2ccc(F)cc2F)cc1`, for which the “Percent Effect” value is -10.65%.
